Most compounds without a hit are left out; they make up all but 6.7% or so of the library.
KB-3-1 tox – kills parental KB-3-1 adenocarcinoma cells; KB-3-1 viability, CellTiter-Glo ATP luminescence, 72 h; Potency, µM (highest dose often 46.1 µM), most hits filed as cytotoxic; actives 1.4% (n = 400,000); further: on the % scale 0 is the no-effect control and ±100 the full control effect; nearly all actives have a fitted effect of over 60% in size
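Parental KB-3-1 viability, qHTS format: 72 h compound exposure, 37 °C; CellTiter-Glo; media-only wells and DMSO plates as controls; concentration-effect fits on corrected data.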
MCF10A rerep – inducers of DNA re-replication in MCF 10A breast cells; MCF 10A DNA re-replication, Hoechst nuclear intensity, 48 h; Potency, µM (doses to about 46.1 µM), inactives show top-dose activity, positive = re-replication, hits mostly activators; actives 2.9% (n = 350,000); AID 624296; further: % of control where 0% means no effect; nearly all actives have a fitted effect of over 50% in size
PINK1 expr mod – changes PINK1 expression. PINK1 immunofluorescence, high-content cytometry, 24 h. Potency, µM (highest dose often 76.6 µM), inactives show at the highest dose activation (PINK1 increase), hits mostly activators. actives 0.2% (n = 410,000); active means well fitted activation curve with a large enough effect; inconclusive means small, poorly fitted or top-dose-only effect; cell line not stated here; further: % of control where 0% means no effect; nearly all actives have a fitted effect of over 65% in size
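Measures PINK1 amount and localization on or inside mitochondria by immunofluorescence. Stable cells get compounds at 5 concentrations for 24 hours before fixation and staining; CCCP controls included.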
KB-V1 MDR tox – kills drug-selected multidrug resistant KB-V1 cells; actives 3.4% (n = 400,000); Potency, µM (doses to about 46.1 µM), usual class: cytotoxic; AID 1347076; KB-V1 MDR cells viability, CellTiter-Glo, 72 h; further: on the % scale 0 is the no-effect control and ±100 the full control effect; nearly all actives have a fitted effect of over 60% in size
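Drug-selected KB-V1 cells, grown in DMEM lacking phenol red with 10% FBS, receive compound titrations; after three days at 37 degrees C, surviving cell ATP is quantified by CellTiter-Glo luminescence and responses normalized and curve-fitted.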
SW480 rerep – inducers of DNA re-replication in SW480 colon cancer cells; actives 1.8% (n = 340,000); AID 624297; Potency, µM (top dose mostly 46.1 µM), for the others: top-dose re-replication activation, most hits filed as activators; SW480 DNA re-replication, Hoechst DNA content imaging, 48 h; further: % of control where 0% means no effect; nearly all actives have a fitted effect of over 55% in size
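SW480 cells exposed to compounds for 48 hr at 37 C, 5% CO2, then Hoechst-stained 40 min. Nuclear DNA content imaged by fluorescence scanning (405 nm excitation, 500-530 nm emission); re-replication scored as increased high-intensity nuclei.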
* hit, by the source's call; [ ] = dose if it differs, or a comment. Unless noted, the call rests on the fitted dose curve; in most records, active means well fitted curve in the direction sought with a large enough effect; inconclusive means small, poorly fitted or top-dose-only effect, or another doubt; inactive means no such curve, though single readings can be large; an effect the other way counts as inactive or inconclusive. Potency means the concentration at half of the fitted maximal effect.

Cc1noc(C)c1CSc1nc2ccccc2c(=O)n1-c1ccc(Cl)cc1 was read as KB-3-1 tox inconclusive, MCF10A rerep inconclusive, PINK1 expr mod 2%[38.3 µM], KB-V1 MDR tox 23µM* and SW480 rerep inconclusive.
For CN(C)c1ccc(/C=C/c2cc[n+](C)cc2)cc1 the results were KB-3-1 tox 23µM*, MCF10A rerep inconclusive, PINK1 expr mod 4%, KB-V1 MDR tox inactive and SW480 rerep inconclusive.
Screening CC(NC1=CC(=O)c2cccnc2C1=O)C(O)c1ccccc1 (stereo not drawn) returned KB-3-1 tox 8.2µM*, MCF10A rerep 3.7µM*, PINK1 expr mod -1%, KB-V1 MDR tox 15µM* and SW480 rerep 12µM*.
COc1ccc(O)c(C(=O)c2coc(=N)c(C(=O)Nc3ccc(SC(F)F)cc3)c2)c1 was read as KB-3-1 tox inactive, MCF10A rerep 29%, PINK1 expr mod inconclusive, KB-V1 MDR tox 23µM* and SW480 rerep 0%.
COC(=O)C1=CN(c2ccccc2OC)C(N)=C(C#N)C1c1cccc([N+](=O)[O-])c1 (stereo not drawn) was read as KB-3-1 tox 4.6µM* and KB-V1 MDR tox 4.1µM*.
For CN(C)CCN1CCN(C2CN(CCc3ccccc3)S(=O)(=O)C2)CC1 (stereo not drawn) the results were KB-3-1 tox inactive, PINK1 expr mod 0% and KB-V1 MDR tox inactive.
Cc1nc(Cl)c(C(=O)NC(=O)Nc2cccc(C(F)(F)F)c2)c(C)c1[N+](=O)[O-] was read as KB-3-1 tox 10µM*, MCF10A rerep 18%, PINK1 expr mod inconclusive, KB-V1 MDR tox inconclusive and SW480 rerep inconclusive.
Cc1[nH]n(-c2ccccc2)c(=O)c1C(c1ccc(O)c([N+](=O)[O-])c1)c1c(C)[nH]n(-c2ccccc2)c1=O was read as KB-3-1 tox inactive, MCF10A rerep 20%, PINK1 expr mod 0%, KB-V1 MDR tox inactive and SW480 rerep -4%.
`O=C(COc1ccccc1)Nc1ccc(S(=O)(=O)N2CCCC2)cc1` gave KB-3-1 tox inactive, MCF10A rerep 4%, PINK1 expr mod 1%, KB-V1 MDR tox inactive and SW480 rerep -2%.
Screening O=S(=O)(c1ccc2ccccc2c1)N1CCCCCC1 returned KB-3-1 tox inactive, MCF10A rerep -2%, PINK1 expr mod 0%, KB-V1 MDR tox inactive and SW480 rerep -1%.
`COc1ccc(C(=O)NCCNc2nc3c(C)cccc3cc2C#N)cc1` gave KB-3-1 tox inactive, MCF10A rerep 18µM*, PINK1 expr mod 6%, KB-V1 MDR tox inactive and SW480 rerep 15%.
Screening Cc1cc(C)c(C#N)c(SCc2nc3ccccc3[nH]2)n1 returned KB-3-1 tox inactive, MCF10A rerep 13µM*, PINK1 expr mod 1%, KB-V1 MDR tox inactive and SW480 rerep 18µM*.
CCN(CC(=O)Nc1ccc(OC)cc1)C(=O)c1cc2c(s1)CCCCC2 was read as KB-3-1 tox inactive, MCF10A rerep -3%, PINK1 expr mod -4%, KB-V1 MDR tox inconclusive and SW480 rerep 4%.
CCc1nnc(NC(=O)c2ccc(Cl)c(S(=O)(=O)N3CCc4ccccc43)c2)s1 was read as KB-3-1 tox 21µM*, MCF10A rerep 22%, PINK1 expr mod 8%, KB-V1 MDR tox 13µM* and SW480 rerep -6%.
Screening O=C(NC1CCN(Cc2ccccc2)CC1)C1CCN(S(=O)(=O)c2ccc(Cl)cc2)CC1 returned KB-3-1 tox inactive, MCF10A rerep 21%, PINK1 expr mod -1%, KB-V1 MDR tox inactive and SW480 rerep 30%.
`COc1ccc(OCC(=O)Nc2ccccc2O)cc1` gave KB-3-1 tox inactive, MCF10A rerep 0%, PINK1 expr mod 3%[38.3 µM], KB-V1 MDR tox 16µM* and SW480 rerep 12%.
For Cc1ccc(S(=O)(=O)N2CCN(C(=O)c3cc(C4CC4)nn3-c3ccccc3)CC2)cc1 the results were KB-3-1 tox inactive, PINK1 expr mod 2% and KB-V1 MDR tox inactive.
For CC(=O)Nc1nn(C)c2nc3cc(C)ccc3cc12 the results were KB-3-1 tox inactive, MCF10A rerep 7%, PINK1 expr mod 0%, KB-V1 MDR tox inactive and SW480 rerep 12%.
